Potency data for twelve compounds are collected here from PubChem BioAssay (Tox21).

Each structure is given as a SMILES string. Results filed as inconclusive are left out. Entries that show only a call come without a potency. The source made the active and inactive calls. Unless noted, calls follow the shape of the dose curve; as a rule, active = well fitted cell-killing curve with a large enough effect in the repeat runs; inconclusive = weak or mixed curves, or effect the other way; inactive = no such curve, though single readings can be large or run the other way.

In one test the target is Peroxisome proliferator-activated receptor delta (Homo sapiens) (UniProt Q03181). The test is described as follows: qHTS assay to identify small molecule antagonists of the peroxisome proliferator-activated receptor delta (PPARd) signaling pathway (AID 743215; active = well fitted inhibition curve with a large enough effect in the signal ratio in the repeat runs, not every such curve was filed as active; the % refers to the signal ratio;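 also: cells stimulated with agonist L165041 at 300 nM final during compound exposure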; also: potency is read from the fitted curve at half-maximal effect). To be noted: HEK293H PPARd-UAS-bla, beta-lactamase FRET ratio, antagonist, 17 h; series mostly up to 62 µM. In outline: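 Read-out is beta-lactamase FRET fluorescence, measured 2 h after substrate addition at room temperature. Beforehand, UAS-bla HEK293H cells carrying the PPARd reporter were exposed to compounds with L165041 at 300 nM final for 17 h at 37 C.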
Sequence of Peroxisome proliferator-activated receptor delta (Homo sapiens) (Q03181 whole entry, looked up): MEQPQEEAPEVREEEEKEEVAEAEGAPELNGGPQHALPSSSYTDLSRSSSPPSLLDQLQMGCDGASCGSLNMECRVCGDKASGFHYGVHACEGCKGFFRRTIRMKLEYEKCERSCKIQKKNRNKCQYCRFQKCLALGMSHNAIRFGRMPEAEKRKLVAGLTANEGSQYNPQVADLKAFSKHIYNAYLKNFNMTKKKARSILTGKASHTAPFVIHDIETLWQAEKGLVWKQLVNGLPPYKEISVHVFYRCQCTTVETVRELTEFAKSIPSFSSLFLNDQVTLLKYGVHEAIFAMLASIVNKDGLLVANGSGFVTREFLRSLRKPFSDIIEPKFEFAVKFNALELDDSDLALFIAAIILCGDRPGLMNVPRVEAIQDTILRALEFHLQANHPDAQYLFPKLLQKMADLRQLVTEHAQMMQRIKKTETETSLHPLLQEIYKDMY
`CC(C)CCCCCCCOP(=O)(Oc1ccccc1)Oc1ccccc1`: the Potency entry was “inactive”.

On to `Oc1ccc(C(=C(Cl)Cl)c2ccc(O)cc2)cc1`, for which the Potency is 19.5 µM (active).

As for `c1ccc2c(c1)OCC(C1=NCCN1)O2` (centres undefined), the Potency was 23.7 µM (active).

For the compound `CC(=O)Nc1ccc2c(c1)Cc1ccccc1-2`, the Potency entry is “inactive”.

The target in a further test is Bile acid receptor (Homo sapiens) (UniProt Q96RI1). The test is described as follows: qHTS assay to identify small molecule antagonists of the farnesoid-X-receptor (FXR) signaling pathway (AID 743217; active = well fitted inhibition curve with a large enough effect in the signal ratio in the repeat runs, not every such curve was filed as active; the % refers to the signal ratio). As to conditions: HEK293T FXR-UAS-bla, beta-lactamase ratio, CDCA-stimulated, 16 h; series mostly up to 62.6 µM. In outline: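 HEK 293T FXR-UAS-bla, 5000 cells/well; compound + CDCA 50 uM final; 16 h, 37 °C; B/G FRET substrate 2 h RT; fluorescence.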
Sequence of Bile acid receptor (Homo sapiens) (Q96RI1 whole entry, looked up): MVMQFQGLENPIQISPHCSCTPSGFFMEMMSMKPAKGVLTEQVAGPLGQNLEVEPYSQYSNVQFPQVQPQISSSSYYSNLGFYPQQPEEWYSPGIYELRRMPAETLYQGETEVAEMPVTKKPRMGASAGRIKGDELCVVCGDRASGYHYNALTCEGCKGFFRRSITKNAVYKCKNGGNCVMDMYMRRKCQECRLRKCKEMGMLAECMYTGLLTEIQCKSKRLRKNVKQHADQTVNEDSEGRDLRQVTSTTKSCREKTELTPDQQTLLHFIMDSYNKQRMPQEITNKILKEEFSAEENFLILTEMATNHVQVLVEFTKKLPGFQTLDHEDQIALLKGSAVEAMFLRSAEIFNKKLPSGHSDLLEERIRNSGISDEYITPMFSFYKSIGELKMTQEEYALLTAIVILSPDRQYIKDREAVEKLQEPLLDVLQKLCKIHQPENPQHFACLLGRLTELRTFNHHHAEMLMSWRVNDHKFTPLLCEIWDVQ
For `CC(=O)C(Cl)(Cl)Cl`, the Potency result is “inactive”.

`CCCCOCN(C(=O)CCl)c1c(CC)cccc1CC`: the Potency result was “inactive”.

For the compound `O=c1ssc(Cl)c1Cl`, the Potency entry was “inactive”.

System in a further test: not listed separately
Put plainly: qHTS assay to identify small molecule agonists of the farnesoid-X-receptor (FXR) signaling pathway - cell viability counter screen (AID 743218). Also: nearly all actives have a fitted effect of over 45% in size. Also: potency is read from the fitted curve at half-maximal effect. To be noted: FXR-bla HEK293T viability, CellTiter-Glo luminescence, 16 h; series mostly up to 62.6 µM. In outline: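 HEK 293T FXR-bla cells; 5 h pre-incubation, 16 h compound exposure at 37 C; LiveBLAzer substrate 2 h RT, then CellTiter-Glo 30 min RT, luminescence.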
Take `CCCCOCN(C(=O)CCl)c1c(CC)cccc1CC`: the Potency result is “inactive”.

`ClC1=C(Cl)[C@]2(Cl)[C@@H]3[C@@H]4C[C@@H]([C@H]5O[C@@H]45)[C@@H]3[C@@]1(Cl)C2(Cl)Cl`: the Potency is 56.4 µM (active).

In the case of `CNC(C)Cc1ccc2c(c1)OCO2` (centres undefined), the Potency entry was “inactive”.

With `c1ccc(OCC2CO2)cc1` (centres undefined), the Potency entry is “inactive”.

For the compound `C=CCC1=C(C)C(OC(=O)C2C(C=C(C)C)C2(C)C)CC1=O` (centres undefined), the Potency is 51.9 µM (active).

As to `CCOP(=O)(NC(C)C)Oc1ccc(SC)c(C)c1` (centres undefined), the Potency result was “inactive”.

Take `CC(=O)Nc1ccc2c(c1)Cc1ccccc1-2`: the Potency entry was “inactive”.
